# Screens from PubChem BioAssay.
# Only a selection was taken, and hits are over-represented in it overall.
# GoLoco inh red: qHTS Assay for Inhibitors of RGS12 GoLoco Motif Activity (Red Fluorophore). Guanine nucleotide-binding protein G(i) subunit alpha-1 (Homo sapiens), P63096. Gai1:RGS12 GoLoco peptide FP, rhodamine, 10 min. Potency, µM (highest dose often 61.6 µM), for the others: top-dose activity, negative = inhibition, hits mostly inhibitors. 230,000 tested, 0.44% active. AID 880, 2007; active = well fitted inhibition curve with a large enough effect, not every such curve was filed as active; inactive = no such curve, though single readings can be large or run the other way; also: nearly all actives have a fitted effect of over 30% in size
# RECQ1 inh-1: qHTS Assay for Inhibitors of RecQ-Like Dna Helicase 1 (RECQ1); ATP-dependent DNA helicase Q1 (Homo sapiens), P46063; RECQ1 DNA unwinding, red fluorescence kinetic read; Potency, µM (titrated, usually from 57.3 µM), without a hit: top-dose activity, negative = inhibition, usual class: inhibitors; 240,000 tested, 0.54% active; AID 2549, 2010;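 also: plate controls were vehicle for no effect and no enzyme for full effect; nearly all actives have a fitted effect of over 30% in size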
#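 RECQ1T1 50 nM; forked duplex (20 bp + 30-nt ss tails) 200 nM, ATP 2 mM final; pH 8.0, 2 mM MgCl2, 2.5 ug/ml poly(dI-dC); 15 min compound preincubation; discontinuous kinetic read over 2 h at RT.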
# BLM inh-1: qHTS Assay for Inhibitors of Bloom's syndrome helicase (BLM); RecQ-like DNA helicase BLM (Homo sapiens), P54132; recombinant BLM DNA unwinding, fluorescence dequenching; Potency, µM (titrated, usually from 56.1 µM), for inactives: at the top dose activity change, negative = inhibition, hits mostly inhibitors; 350,000 tested, 0.2% active;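 also: plate controls were vehicle for no effect and no enzyme for full effect; nearly all actives have a fitted effect of over 35% in size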
# Target sequence (P54132 whole entry, looked up): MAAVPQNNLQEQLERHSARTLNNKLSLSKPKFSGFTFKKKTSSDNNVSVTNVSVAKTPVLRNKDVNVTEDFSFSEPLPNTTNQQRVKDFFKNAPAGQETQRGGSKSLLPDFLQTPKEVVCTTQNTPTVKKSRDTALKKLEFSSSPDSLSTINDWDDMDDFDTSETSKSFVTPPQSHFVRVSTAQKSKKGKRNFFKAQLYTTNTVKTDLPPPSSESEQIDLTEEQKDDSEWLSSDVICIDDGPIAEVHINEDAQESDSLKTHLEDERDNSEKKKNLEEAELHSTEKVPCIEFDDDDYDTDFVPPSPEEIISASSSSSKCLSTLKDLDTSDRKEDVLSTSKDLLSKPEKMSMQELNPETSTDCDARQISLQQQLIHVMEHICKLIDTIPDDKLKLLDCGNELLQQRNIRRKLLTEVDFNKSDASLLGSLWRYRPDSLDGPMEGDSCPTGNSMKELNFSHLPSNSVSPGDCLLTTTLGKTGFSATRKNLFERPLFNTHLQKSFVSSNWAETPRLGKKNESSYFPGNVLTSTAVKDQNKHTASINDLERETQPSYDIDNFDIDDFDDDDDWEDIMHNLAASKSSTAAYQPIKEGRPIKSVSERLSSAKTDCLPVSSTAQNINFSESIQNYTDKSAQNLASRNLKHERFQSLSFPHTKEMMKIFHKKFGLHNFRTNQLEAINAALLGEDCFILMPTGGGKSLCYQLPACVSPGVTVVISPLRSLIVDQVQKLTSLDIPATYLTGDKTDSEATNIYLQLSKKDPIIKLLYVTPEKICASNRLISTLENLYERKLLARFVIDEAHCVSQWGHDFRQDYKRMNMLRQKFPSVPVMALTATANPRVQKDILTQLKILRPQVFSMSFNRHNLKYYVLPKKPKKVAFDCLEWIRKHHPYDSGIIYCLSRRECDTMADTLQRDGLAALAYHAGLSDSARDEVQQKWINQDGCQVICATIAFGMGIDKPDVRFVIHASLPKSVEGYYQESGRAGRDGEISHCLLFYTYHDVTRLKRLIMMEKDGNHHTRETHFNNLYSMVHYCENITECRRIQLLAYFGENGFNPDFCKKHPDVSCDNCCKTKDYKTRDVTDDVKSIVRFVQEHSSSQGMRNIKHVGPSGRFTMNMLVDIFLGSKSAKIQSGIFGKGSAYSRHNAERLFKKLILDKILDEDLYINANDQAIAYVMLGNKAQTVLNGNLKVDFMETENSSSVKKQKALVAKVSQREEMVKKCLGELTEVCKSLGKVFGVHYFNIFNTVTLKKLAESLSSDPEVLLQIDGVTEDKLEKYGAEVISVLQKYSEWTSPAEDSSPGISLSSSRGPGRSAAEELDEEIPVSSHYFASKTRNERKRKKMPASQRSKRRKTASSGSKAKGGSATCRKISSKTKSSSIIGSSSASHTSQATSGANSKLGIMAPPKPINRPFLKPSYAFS
# KDM4E inh: qHTS Assay for Inhibitors of Human Jumonji Domain Containing 2E (JMJD2E) | Lysine-specific demethylase 4E (Homo sapiens), B2RXH2 | JMJD2E catalytic domain, FDH-coupled NADH fluorescence (FDH is formaldehyde dehydrogenase) | Potency, µM (series often up to 57.1 µM), for inactives: at the top dose activity change, negative = inhibition, hits mostly inhibitors | 230,000 tested, 1.6% active | AID 2147, 2009; active = well fitted inhibition curve with a large enough effect, not every such curve was filed as active; inconclusive = small, poorly fitted or top-dose-only effect, or another doubt; inactive = no such curve, though single readings can be large or run the other way;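 also: 0% = wells with enzyme and -100% = buffer wells without enzyme; nearly all actives have a fitted effect of over 50% in size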
# L3MBTL1 block: qHTS Assay for the Inhibitors of L3MBTL1 | Lethal(3)malignant brain tumor-like protein 1 (Homo sapiens), Q9Y468 | AlphaScreen L3MBTL1–H3K9me1 peptide binding | Potency, µM (titrated, usually from 57.1 µM), for the others: top-dose activity, negative = inhibition, hits mostly inhibitors | 230,000 tested, 0.66% active; also: nearly all actives have a fitted effect of over 60% in size
#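 L3MBTL1 50 nM + b-AHA-H3(1-15)K9me1 75 nM, 30 min RT; compound added, 30 min RT; streptavidin donor/Ni-chelate acceptor beads 10 ug/mL each final, 30 min RT dark; AlphaScreen read.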
# APE1 inh-1: qHTS Assay for Inhibitors of the Human Apurinic/apyrimidinic Endonuclease 1 (APE1). Potency, µM (top dose mostly 65.8 µM), without a hit: at the top dose activity change, negative = inhibition, hits mostly inhibitors. 350,000 tested, 0.35% active. recombinant APE1, TAMRA/BHQ-2 abasic DNA cleavage fluorescence. DNA repair nuclease/redox regulator APEX1 (Homo sapiens), P27695. AID 2517, 2012;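 also: plate controls were vehicle for no effect and reference inhibitor for full effect; nearly all actives have a fitted effect of over 55% in size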
#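 Readout is kinetic fluorescence (ex 525, em 598 nm) from cleavage of 50 nM TAMRA/BHQ-2 THF abasic duplex by 0.75 nM APE1, compound added 15 min beforehand at RT.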
# DNA dye displace: Counterscreen for APE1 Inhibitors: Fluorescent Dye Displacement Assay | shares compounds with APE1 inh-1 | DNA fluorescent dye displacement counterscreen, fluorescence | Potency, µM (series often up to 28.5 µM), for the others: at the top dose activity change, negative = inhibition, usual class: inhibitors | 480 tested, 7% active | AID 2564, 2010;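 also: loss of thiazole orange fluorescence as the dye is displaced from duplex DNA; 0% = ThO with dsDNA and no compound and -100% = ThO without dsDNA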
# EndoIV counter: Counterscreen for APE1 Inhibitors: qHTS Assay for Inhibitors of Endonuclease IV; shares compounds with APE1 inh-1; Potency, µM (titrated, usually from 27.1 µM), inactives show at the top dose activity change, negative = inhibition, usual class: inhibitors; AID 2565, 2010; E. coli Endo IV, fluorogenic AP-site DNA cleavage; 560 tested, 4% active;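 also: plate controls were uninhibited enzyme wells for no effect and no enzyme buffer wells for full effect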
# APE1 inh-2: Confirmation qHTS Assay for Inhibitors of the Human Apurinic/apyrimidinic Endonuclease 1 (APE1). AID 2572, 2010. purified APE1, fluorogenic abasic-site DNA cleavage. shares compounds with APE1 inh-1. 750 tested, 44% active. Potency, µM (doses to about 57.1 µM), without a hit: top-dose activity change, negative = inhibition, actives largely listed as inhibitors; also: nearly all actives have a fitted effect of over 30% in size
# APE1 FP: qHTS FP-Based Assay for Inhibitors of the Human Apurinic/apyrimidinic Endonuclease 1 (APE1). Potency, µM (doses to about 28.5 µM), inactives show at the top dose activity, negative = inhibition, hits mostly inhibitors. shares compounds with APE1 inh-1. 480 tested, 7% active. APE1 binding to TAMRA-labelled double-stranded DNA, fluorescence polarization displacement. AID 2573, 2010
# BLM inh-2: qHTS Confirmation Assay for Inhibitors of Bloom's syndrome helicase (BLM) | shares compounds with BLM inh-1 | AID 2585, 2010 | 220 tested, 40% active | Potency, µM, inactives show max response, negative = inhibition, usual class: inhibitors | BLM DNA unwinding, fluorescence quenching, biochemical;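 also: strand separation dequenches TAMRA so unwinding raises red fluorescence; series mostly up to about 69 µM; nearly all actives have a fitted effect of over 45% in size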
# RECQ1 inh conf: Confirmation qHTS Assay for Inhibitors of RecQ-Like Dna Helicase 1 (RECQ1); 610 tested, 28% active; Potency, µM (top dose mostly 229 µM), for inactives: at the highest dose activity change, negative = inhibition, hits mostly inhibitors; RECQ1 helicase DNA unwinding, fluorescence; shares compounds with RECQ1 inh-1; also: nearly all actives have a fitted effect of over 45% in size
# ADP FP counter: Counterscreen for RECQ1 Inhibitors: ADP Fluorescence Polarization Displacement Assay; AID 2711, 2010; Potency, µM (series often up to 228 µM), without a hit: at the highest dose activity change, negative = inhibition, most hits filed as inhibitors; ADP fluorescence polarization displacement counterscreen; 530 tested, 27% active; shares compounds with RECQ1 inh-1; also: nearly all actives have a fitted effect of over 45% in size
# RECQ1 inh-2: Confirmation qHTS Assay for Inhibitors of RecQ-Like Dna Helicase 1 (RECQ1) - Round 2 Cherry Picks; AID 504841, 2011; Potency, µM (highest dose often 119 µM), for inactives: top-dose activity, negative = inhibition, most hits filed as inhibitors; 1,100 tested, 15% active; recombinant RECQ1 DNA unwinding, red fluorescence; shares compounds with RECQ1 inh-1; also: nearly all actives have a fitted effect of over 50% in size
# * hit, by the source's call; i = inactive; ? = inconclusive; . = no result shown; [ ] = remark or other dose. Unless noted, calls follow the shape of the dose curve; as a rule, active = well fitted curve in the direction sought with a large enough effect; inconclusive = small, poorly fitted or top-dose-only effect, or another doubt; inactive = no such curve, though single readings can be large; an effect the other way counts as inactive or inconclusive. Unless noted, % is scaled to controls: 0 for no effect and ±100 for the full control effect; potency is read from the fitted curve at half-maximal effect.
SMILES,GoLoco inh red,RECQ1 inh-1,BLM inh-1,KDM4E inh,L3MBTL1 block,APE1 inh-1,DNA dye displace,EndoIV counter,APE1 inh-2,APE1 FP,RECQ1 inh-2,others
Cc1c(NC(=O)Nc2cccc(C(F)(F)F)c2)sc2nc3n(c(=O)c12)CCC(C)CC3 (stereo not drawn),.,.,-7%,.,.,.,.,.,.,.,.,
Cc1cccc(Nc2nn3c(=O)c4cc5c(cc4nc3s2)OCO5)c1,.,.,11µM*,.,.,.,.,.,.,.,.,BLM inh-2=10µM*
CCCn1c(C)nc2c(NCC(C)(C)CN(C)C)nc(C)nc21,7%,-6%,2%,10%,.,-1%,.,.,.,.,.,
O=C1CC(=O)N(Cc2ccco2)C(=S)N1,208%,11µM*,?,?,.,11µM*,3%,35%,35µM*,?,.,RECQ1 inh conf=16µM*;ADP FP counter=17%[91.9 µM]
COc1cc(N(C)C)cc(CN(C)CCc2ccc([N+](=O)[O-])cc2)c1O,.,10µM*,14µM*,.,.,3.2µM*,0%[57.1 µM],3%[57.1 µM],?,-9%[57.1 µM],50µM*,RECQ1 inh conf=100µM*;ADP FP counter=?
COc1ccc(-c2ccc(NS(=O)(=O)c3cc(C)c(C)cc3C)cc2)nn1,.,.,-10%,.,.,.,.,.,.,.,.,
NC1=NC(=O)/C(=C\c2ccco2)S1,-13%,?,-22%,22µM*,.,22µM*,?,5%,?,-4%,-22%,
COCC(=O)N1CCC[C@@]2(CCN(Cc3cc(C(F)(F)F)cc(C(F)(F)F)c3)C2)C1,-1%,i,-15%,.,.,9%,.,.,.,.,.,
O=C(O)CSc1cc(C(=O)c2ccccc2O)cn2c(=O)c3c4c(sc3nc12)CCCC4,9%,2%,25µM*,-7%,.,?,-18%,?,4µM*,?,.,BLM inh-2=32µM*
Cc1cccc(NC(=O)CN2C(=O)S/C(=C\c3ccc(-c4cccc(C(=O)O)c4C)o3)C2=O)c1,12%,-15%,?,?,.,?,.,.,25µM*,.,.,
O=C(CSc1cn(CC(=O)N2CCOCC2)c2ccccc12)Nc1ccccc1F,.,.,1%,.,.,.,.,.,.,.,.,
Cn1c(SCC(=O)Nc2ccc3nc(SCC(=O)NC4CC4)sc3c2)nnc1-c1ccccc1,4%,-13%,-3%,-1%,-1%,4%,.,.,.,.,.,
C=C/C(C)=C/[C@@]1(C)SC(=O)C(C)=C1O,7%,8.9µM*,.,7%,.,3.2µM*,.,-20%[57.1 µM],2µM*,.,.,RECQ1 inh conf=40µM*;ADP FP counter=11µM*
Cc1ccc(NC(=O)CN2C(=O)S/C(=C/c3ccc(-c4cc(C(=O)O)ccc4C)o3)C2=O)cc1C,13%,14µM*,?,?,.,?,149%,-4%,7.1µM*,10µM*,?,RECQ1 inh conf=22µM*;ADP FP counter=?
Nc1ccc(N(CCO)CCO)cc1,8.9µM*,?,-27%,32%,13µM*,20µM*,-3%,6%,-15%[24.4 µM],-11%,-5%,
Cc1nc2ccc(NC(=S)N3CCOCC3)cc2nc1C,9%,18%,-10%,?,4%[11.4 µM],?,0%,3%,-5%[24.4 µM],6%,.,
CN(C)c1ccc(O)c2c1CC1CC3[C@@H](N(C)C)C(=O)C(C(N)=O)C(=O)[C@]3(O)C(=O)C1C2=O (stereo partly drawn),.,.,.,.,.,39%,.,.,.,.,.,
CC1CCN(C(=O)c2c(NC(=O)c3ccccc3F)sc3c2CCC(C(C)(C)C)C3)CC1 (stereo not drawn),.,.,-11%,.,.,.,.,.,.,.,.,
O=C(O)C1=CC(=C(c2ccc(O)c(C(=O)O)c2)c2ccc(O)c(C(=O)O)c2)C=CC1=O,2.8µM*,0.28µM*,2.8µM*,?,?,0.0067µM*,.,2.2µM*,0.056µM*,.,.,BLM inh-2=11µM*;RECQ1 inh conf=0.26µM*;ADP FP counter=0%[25.6 µM]
CC1CCCCN1CCCNC(=O)c1cc(Sc2cccc(Cl)c2)nc2ccccc12 (stereo not drawn),.,.,-11%,.,.,.,.,.,.,.,.,
O=C(COC(=O)c1cccnc1Cl)NCc1ccco1,1%,i,-8%,2%,-26%,?,.,.,?,.,.,
